A selection: hits, their analogues and other compounds. The true share with any hit is near 2.3%.
VDR inhibitor – blocks the human vitamin D receptor | P11473 | VDR-SRC2-3 peptide fluorescence polarization, 2 h | Potency, µM, for inactives: max response, negative = inhibition, usual class: inhibitors | hit rate 0.93% among 400,000 | AID 504847; also: potency is read from the fitted curve at half-maximal effect; % is scaled to controls: 0 for no effect and ±100 for the full control effect
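The screen uses fluorescence polarization to detect compounds that interfere with recruitment of the SRC2-3 coactivator peptide to VDR; plates are read after 2 h at room temperature.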
Coupling enz – coupling enzyme interference in Giardia aldolase counter-screen; hit rate 0.67% among 290,000; coupling enzyme system counterscreen, AmpLite Red fluorescence; activity change, negative = inhibition, % at 58.2 µM, hits read low; in the data active = activity change below about -30%; also: % is scaled to controls: 0 for no effect and ±100 for the full control effect
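Fluorescence at 525 nm excitation and 598 nm emission measured inhibition of the coupled detection system without aldolase. Compounds (at 57.5 uM final) were preincubated 10 min at room temperature with coupling enzyme reagent before a 20 min substrate/AmpLite Red step.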
HTT aggregate – inhibitors of mutant huntingtin aggregate formation in PC12 cells. PC12 HttQ103-GFP aggregates, Acumen cytometry, 40 h. Potency, µM (highest dose often 46.1 µM), without a hit: at the highest dose activity change, negative = inhibition, hits mostly inhibitors. hit rate 1.1% among 220,000; also: potency is read from the fitted curve at half-maximal effect; % is scaled to controls: 0 for no effect and ±100 for the full control effect; nearly all actives have a fitted effect of over 60% in size
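Quantitative HTS on tebufenozide-induced (100 nM) PC12 cells stably expressing polyQ103 Huntingtin exon 1–GFP. Reduction of bright GFP aggregates, detected by laser scanning cytometry after lysis, identified actives across the titration.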
GoLoco inh red – RGS12 GoLoco-Gai1 interaction inhibition | Potency, µM (series often up to 61.6 µM), for inactives: top-dose activity, negative = inhibition, most hits filed as inhibitors | AID 880 | Gai1:RGS12 GoLoco peptide FP, rhodamine, 10 min | hit rate 0.44% among 230,000; active = well fitted inhibition curve with a large enough effect, not every such curve was filed as active; inactive = no such curve, though single readings can be large or run the other way; also: potency is read from the fitted curve at half-maximal effect; % is scaled to controls: 0 for no effect and ±100 for the full control effect; nearly all actives have a fitted effect of over 30% in size
Target sequence (P63096 whole entry, looked up): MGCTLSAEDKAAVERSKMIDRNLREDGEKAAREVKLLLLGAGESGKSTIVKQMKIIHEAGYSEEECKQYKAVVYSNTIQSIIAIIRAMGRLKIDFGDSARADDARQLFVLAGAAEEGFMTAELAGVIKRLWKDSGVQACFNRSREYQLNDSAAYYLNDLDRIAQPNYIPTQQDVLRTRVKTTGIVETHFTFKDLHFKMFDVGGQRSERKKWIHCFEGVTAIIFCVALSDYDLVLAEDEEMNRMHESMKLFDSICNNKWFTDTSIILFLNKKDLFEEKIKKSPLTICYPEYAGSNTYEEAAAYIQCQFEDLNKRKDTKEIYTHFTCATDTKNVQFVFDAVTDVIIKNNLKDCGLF
JMJD2E inh – blocks human JMJD2E demethylase activity. JMJD2E catalytic domain, FDH-coupled NADH fluorescence (FDH is formaldehyde dehydrogenase). hit rate 1.6% among 230,000. B2RXH2. Potency, µM (doses to about 57.1 µM), for inactives: at the top dose activity change, negative = inhibition, most hits filed as inhibitors. AID 2147; active = well fitted inhibition curve with a large enough effect, not every such curve was filed as active; inconclusive = small, poorly fitted or top-dose-only effect, or another doubt; inactive = no such curve, though single readings can be large or run the other way;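 also: potency is read from the fitted curve at half-maximal effect; 0% = wells with enzyme and -100% = buffer wells without enzyme; nearly all actives have a fitted effect of over 50% in size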
Target sequence (B2RXH2 1-337 limits assumed): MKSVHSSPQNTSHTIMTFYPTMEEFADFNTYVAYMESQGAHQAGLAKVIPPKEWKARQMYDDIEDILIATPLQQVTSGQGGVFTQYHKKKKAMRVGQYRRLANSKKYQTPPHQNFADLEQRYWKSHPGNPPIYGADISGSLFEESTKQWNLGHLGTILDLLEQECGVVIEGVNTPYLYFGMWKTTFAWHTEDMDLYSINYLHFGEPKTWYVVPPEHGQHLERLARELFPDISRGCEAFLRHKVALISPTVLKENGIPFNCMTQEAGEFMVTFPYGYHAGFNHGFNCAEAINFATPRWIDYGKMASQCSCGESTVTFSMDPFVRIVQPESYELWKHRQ
HTT ATP protect – protects HTT-Q103 PC12 cells, measured by ATP | PC12 HTT-Q103 induced, cytoprotection, ATP luminescence, 40 h | Potency, µM (top dose mostly 56.4 µM), inactives show cytoprotection (ATP increase), actives largely listed as activators | hit rate 0.14% among 230,000 | AID 1471; also: potency is read from the fitted curve at half-maximal effect; % of control where 0% means no effect; nearly all actives have a fitted effect of over 45% in size
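Compounds added alongside 100 nM tebufenozide, which induces toxic Q103 huntingtin exon 1-GFP in stable PC12 cells; surviving cells quantified by luminescent ATP measurement. Medium: phenol red-free DMEM, 5% equine and 5% calf serum.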
VDR inh confirm – confirmation of human vitamin D receptor inhibitors | AID 602199 | VDR-coactivator inhibition assay, qHTS confirmation | shares compounds with VDR inhibitor | Potency, µM, most hits filed as inhibitors | hit rate 89% among 840; also: potency is read from the fitted curve at half-maximal effect
VDR FP fluor – VDR (human) coactivator binding inhibition, fluorescein polarization; shares compounds with VDR inhibitor; VDR-coactivator binding, fluorescein fluorescence polarization; Potency, µM (top dose mostly 57.1 µM), inactives show at the top dose activity change, negative = inhibition, usual class: inhibitors; hit rate 48% among 840; AID 602200; also: potency is read from the fitted curve at half-maximal effect
VDR bla – inhibits human VDR in beta-lactamase reporter cells | hit rate 23% among 840 | shares compounds with VDR inhibitor | AID 602202 | VDR beta-lactamase reporter cells, FRET ratio; cells co-treated with VDR agonist LG190178 | Potency, µM (doses to about 46.1 µM), inactives show top-dose activity change, negative = inhibition, actives largely listed as inhibitors; also: potency is read from the fitted curve at half-maximal effect; % is scaled to controls: 0 for no effect and ±100 for the full control effect
VDR cytotox – cytotoxic in counter-screen for VDR inhibitors. shares compounds with VDR inhibitor. cytotoxicity counter-screen, cell viability, qHTS. Potency, µM (top dose mostly 48.3 µM), without a hit: top-dose activity change, negative = cytotoxicity, most hits filed as cytotoxic. hit rate 18% among 840. AID 602204;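 also: potency is read from the fitted curve at half-maximal effect; plate controls were DMSO for no effect and high-concentration cycloheximide for full effect; nearly all actives have a fitted effect of over 75% in size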
* marks the source's active call; other numbers are inactive results; ? = inconclusive; nt = no result shown; [ ] = remark or other dose. Unless noted, calls follow the shape of the dose curve; as a rule, active = well fitted curve in the direction sought with a large enough effect; inconclusive = small, poorly fitted or top-dose-only effect, or another doubt; inactive = no such curve, though single readings can be large; an effect the other way counts as inactive or inconclusive.

SMILES | VDR inhibitor | Coupling enz | HTT aggregate | GoLoco inh red | JMJD2E inh | HTT ATP protect | VDR inh confirm | VDR FP fluor | VDR bla | VDR cytotox
C=CCC(C)(O)c1cccs1 (stereo unspecified) | -2% | 5 | nt | -3% | 7% | -10% | nt | nt | nt | nt
O=C(O)CN1C(=O)/C(=C\C(Br)=C\c2ccccc2)SC1=S | 35µM* | -20 | nt | nt | nt | nt | ? | 18% | ? | ?
Cc1ccc(-c2nc(NC(=O)CSc3nnc(C)s3)ns2)cc1 | -7% | 1 | ? | 45% | -1% | 0% | nt | nt | nt | nt
Cc1nc2ccccc2oc1=O | 9% | 0 | nt | 0% | 5% | 14% | nt | nt | nt | nt
O=C(Oc1ccccc1/C=C\C(=O)c1cc2ccccc2o1)c1ccccc1 | ? | -1 | ? | 4% | -15% | 13%[0.074 µM] | 4* | ? | ? | -11%
Cc1ccc(-n2nnnc2C(Cl)(Cl)c2nnnn2-c2ccc(C)cc2)cc1 | 6.3µM* | 2 | ? | -3% | 1% | -42% | 3.4* | ? | ? | ?
OCc1ccccc1N=c1ssnc1Cl | nt | 3 | 13% | -4% | -11% | -10% | nt | nt | nt | nt
CSc1nsc(SCC(=O)Nc2ccccc2F)n1 | -2% | 0 | nt | nt | nt | nt | nt | nt | nt | nt
CCOc1ccc(Cl)cc1/C=C1/C(=O)ON=C1C | ? | 0 | nt | nt | nt | nt | 8.9* | 3.5µM* | -5% | 9%
CN(C)S(=O)(=O)c1ccc(C(=O)/C=C/c2cccnc2)cc1 | 20µM* | 1 | nt | nt | nt | nt | ? | ? | 21% | ?
CCCCCN(C(=O)CCC(=O)OC(C)C(=O)c1ccc(Cl)cc1)c1c(N)n(CCCC)c(=O)[nH]c1=O (stereo unspecified) | -22% | nt | nt | nt | nt | nt | nt | nt | nt | nt
Cc1cccc(C(=O)O/N=C(\c2ccccc2)c2cccnc2)c1 | 145% | 1 | 1% | 6% | 4% | 4%[10 µM] | nt | nt | nt | nt
Cc1ccc(C=Nc2ccccc2C(N)=O)o1 | 4% | -10 | 0% | 0% | 2% | -59%[10 µM] | nt | nt | nt | nt
Cc1cc(C)cc(NC(=O)C(OC(=O)c2cc[n+]([O-])cc2)c2ccccc2)c1 (stereo unspecified) | 0% | nt | nt | nt | nt | nt | nt | nt | nt | nt
COc1ccc([N+](=O)[O-])c(S(=O)(=O)c2ccccc2)n1 | 32µM* | 1 | -16%[9.22 µM] | -12% | 1% | -14%[10 µM] | 15* | ? | 18µM* | 16µM*
CCOC(=O)c1[nH]cc(-c2ccccc2)c1N1CCOCC1 | 22µM* | 0 | -14% | -7% | 0% | 5%[10 µM] | 21* | ? | 14% | ?
Cc1cc(=O)n2c(C(=O)Nc3ccc(C)c(C)c3)c(C(=O)Nc3ccccc3)sc2n1 | 8% | 3 | 4% | 24% | -4% | -28% | nt | nt | nt | nt
O=c1nc2n(c3ccccc13)Cc1ccccc1-2 | nt | 0 | 2% | 4% | ? | -6%[10 µM] | nt | nt | nt | nt
Cc1cccc(/C=C/C(=O)c2ccc([N+](=O)[O-])o2)c1 | 8.9µM* | nt | nt | nt | nt | nt | 1.1* | 1.3µM* | 5.2µM* | ?
Cc1ccc(C(C[N+](=O)[O-])Sc2ccc(N)cc2)cc1 (stereo unspecified) | 13µM* | 3 | 2%[9.22 µM] | 3% | -10% | -14%[10 µM] | 7.5* | ? | ? | ?
COC(=O)C1C(=O)C(C(=O)/C=C/c2ccccc2)C(=O)CC1(C)C (stereo unspecified) | -3% | 8 | -17% | -3% | -12% | ? | nt | nt | nt | nt
O=C1c2ccccc2CCC1CNCCc1ccc(O)cc1 (stereo unspecified) | 2.8µM* | nt | nt | -10% | nt | -9% | 14* | 28µM* | ? | ?
CCCOc1ccc(C(=O)CCNC(Cc2c[nH]c3ccccc23)C(=O)O)cc1 (stereo unspecified) | 45µM* | 4 | nt | nt | nt | nt | 19* | ? | 12% | ?
O=C(NCCc1ccccc1)c1ccc2nc(-c3ccco3)c(-c3ccco3)nc2c1 | ? | -37* | 2% | -5% | ? | -38% | 3.5* | 8.9µM* | -1% | 12%
Cc1c(NC(=O)c2ccc(Cl)nc2)cccc1-c1nc2cccnc2s1 | -5% | 2 | -11%[9.22 µM] | 10% | ? | 8%[10 µM] | nt | nt | nt | nt
SMILES | VDR inhibitor | Coupling enz | HTT aggregate | GoLoco inh red | JMJD2E inh | HTT ATP protect | VDR inh confirm | VDR FP fluor | VDR bla | VDR cytotox
CCc1nnc(NC(=O)c2nc(S(=O)(=O)Cc3cccc(C)c3)ncc2Cl)s1 | 13µM* | 5 | nt | nt | nt | nt | 3* | ? | 5.8µM* | ?
O=C(NC1CCCCC1)c1cc(-c2cccs2)on1 | 13% | 0 | nt | nt | nt | nt | nt | nt | nt | nt
CC(=O)c1cccc(NC(=O)C(C)OC(=O)c2cccc(-n3cnnn3)c2)c1 (stereo unspecified) | -6% | nt | nt | nt | nt | nt | nt | nt | nt | nt
CC(=O)[C@@H]1[C@H]2[C@@H](C(=O)[C@H]3OC[C@H]2O3)[C@@H]2C=Cc3ccccc3N12 | nt | nt | nt | nt | nt | -14% | nt | nt | nt | nt
COc1ccc(NC(=S)NCCCN2CCCC2)cc1Cl | -20% | 1 | -5% | -4% | 5% | -7% | nt | nt | nt | nt
CC(C)CCCCCCCCCCCCC(=O)NCC(=O)NC1C(C)OC(Nc2ncnc3nc[nH]c23)C(O)C1O (stereo unspecified) | -17% | nt | nt | nt | nt | nt | nt | nt | nt | nt
CCCCCC=CCC=CCCCCCCCC(=O)OCC | 0% | nt | -6% | nt | nt | -32% | nt | nt | nt | nt
CCOc1ncccc1C(=O)OCC(=O)NC1CCCCC1 | 9% | nt | nt | nt | nt | nt | nt | nt | nt | nt
O=S(=O)(c1ccc(N=C2NN=C(c3cc(F)ccc3F)CS2)cc1)N1CCOCC1 | 1.6µM* | 3 | 4% | -10% | -7% | -16% | 2.5* | ? | -24% | ?
O=C1/C(=C/c2cccnc2)CCC/C1=C\c1cccnc1 | 50µM* | 6 | ? | 1% | 4% | nt | 13* | 20µM* | 5.8µM* | 15µM*
Cc1cccc2c1N(Cc1ccccc1OCCC(C)C)C(=O)C2=O | 22µM* | nt | nt | nt | nt | nt | 22* | 10µM* | -9% | -19%
O=C1Nc2ccccc2/C1=C/C(=O)c1cccs1 | ? | -4 | ? | 2% | -7% | 2% | 11* | 10µM* | ? | 18%
COC(=O)c1sc(=S)n(-c2cc(F)ccc2F)c1N | 79µM* | 1 | 5% | 6% | -12% | -12%[0.074 µM] | 19* | ? | 28% | 22%
